Activity calls are given as the source filed them. How the source made its calls: active means hit-call score of the fitted dose curve at least 0.9, where 1 is the maximum; inactive means score below 0.9.
Target: Transcriptional activator Myb (Homo sapiens) (UniProt P10242)
Assay: ATG_Myb_CIS: Attagene CIS-FACTORIAL HepG2 Assay for human Myeloblastosis (Myb) Proto-Oncogene Transcription Factor (AID 2282986)
Details: HepG2 Attagene CIS-FACTORIAL Myb reporter transcription; actives raise or lower the signal
Procedure: ATG_CIS is a cell-based, multiplexed-readout assay that uses HepG2, a human liver cell line, with measurements taken at 24 hours after chemical dosing in a 24-well plate.ATG_Myb_CIS is one of 52 assay component(s) measured or calculated from the ATG_CIS assay. It is designed to make measurements of mRNA induction, a form of inducible reporter, as detected with fluorescence intensity signals by Reverse transcription polymerase chain reaction (RT-PCR) and Capillary electrophoresis technology.Data from the assay component ATG_Myb_CIS was analyzed into 1 assay endpoint. This assay endpoint, ATG_Myb_CIS, was analyzed with bidirectional fitting relative to DMSO as the negative control and baseline of activity. Using a type of inducible reporter, measures of mRNA for gain or loss-of-signal activity can be used to understand the reporter gene at the transcription factor-level as they relate to the gene MYB. Furthermore, this assay endpoint can be referred to as a primary readout, because this assay has produced multiple assay endpoints where this one serves a reporter gene function. To generalize the intended target to other relatable targets, this assay endpoint is annotated to the dna binding intended target family, where the subfamily is MYB proteins.
Human liver HepG2 cells are transiently transfected with multiple reporter transcription units (MRTUs) in 6-well plates using FuGene 6 reagent (Roche; 3 ml FuGene/1 mg DNA). The MRTU constructs are regulated by a cis-regulating element (promoter). […] A major difference between the CIS and TRANS system is that in CIS activities of endogenous TFs are measured, whereas the TRANS assay evaluates changes in activities of exogenous, chimeric NR-Gal4 proteins. […] At the end of 24 hour incubation, total RNA was isolated using TriZol reagent (Invitrogen). The isolated RNA is then reverse-transcribed using oligo(dT) primer and Mo-MLV reverse transcriptase (Invitrogen) with DNAse I (Ambion) treatment for 30 min. The one-tenth of the produced cDNA was amplified by PCR using Taq DNA polymerase (Invitrogen) and two reporter sequence-specific primers. The PCR products were fluorescently labeled by primer extension with 6-arboxyfluorescein (6-FAM) 5'-labeled reporter sequence-specific primer (2 min at 95 C, 20 s at 68 C and 10 min at 72 C) and these products were digested with 5U of HpaI (New England Biolabs) for 2h at 37 C. The fragments were purified using Qiaquick PCR columns (Qiagen), analyzed on an ABI 3130xL genetic analyzer (Applied Biosystems) with peak positions identified by using a set of X-rhodamine (ROX)-labeled MapMarker1000 molecular weight standards (BioVentures). The raw capillary electrophoresis data was processed using Attagraph software (Attagene).

Sequence of Transcriptional activator Myb (Homo sapiens) (P10242 whole entry, looked up): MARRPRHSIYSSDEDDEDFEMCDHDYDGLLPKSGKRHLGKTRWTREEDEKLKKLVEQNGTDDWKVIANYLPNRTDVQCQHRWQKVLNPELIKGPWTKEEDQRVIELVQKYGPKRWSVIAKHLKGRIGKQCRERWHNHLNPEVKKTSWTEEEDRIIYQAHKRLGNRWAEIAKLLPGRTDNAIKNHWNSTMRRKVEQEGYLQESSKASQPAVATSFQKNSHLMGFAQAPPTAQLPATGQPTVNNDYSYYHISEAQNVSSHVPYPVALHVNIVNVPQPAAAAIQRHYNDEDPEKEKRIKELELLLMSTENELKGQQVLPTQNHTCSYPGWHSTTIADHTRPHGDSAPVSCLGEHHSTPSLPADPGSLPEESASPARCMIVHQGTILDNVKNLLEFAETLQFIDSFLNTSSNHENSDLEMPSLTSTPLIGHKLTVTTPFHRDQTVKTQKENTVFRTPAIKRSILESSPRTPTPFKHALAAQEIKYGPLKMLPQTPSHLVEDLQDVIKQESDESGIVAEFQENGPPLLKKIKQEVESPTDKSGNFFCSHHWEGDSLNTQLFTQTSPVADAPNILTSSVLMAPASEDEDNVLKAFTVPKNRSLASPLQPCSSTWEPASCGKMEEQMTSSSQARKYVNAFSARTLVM

outcome, inactive:
OCc1cccc(Oc2ccccc2)c1, Nc1ccc(NCCO)c([N+](=O)[O-])c1, COC(C)(C)CC(C)=O, Cc1ncc([N+](=O)[O-])n1CCO, O=C(O)CCCCCCCCC(=O)O, CC(=O)NCCO, C=C1C[C@]23C[C@@]1(O)CC[C@H]2[C@@]12C=C[C@H](O)[C@@](C)(C(=O)O1)[C@H]2[C@@H]3C(=O)O, CCCOCCO, CCOc1ccc(NC(=O)CC(C)O)cc1 (stereo not given), CC(C)CCOC(=O)c1ccccc1, C=CCCC(=O)/C=C/C1C(C)=CCCC1(C)C (stereo not given), C=C(CC(=O)O)C(=O)O, CN(C)C(=S)SC(=S)N(C)C, CC/C=C\CCOC(=O)CC, C#CC(C)(O)CC(C)C (stereo not given), C=CC(=O)OCCC#N, C=CC(=O)OCCCC, CC(=O)O[C@@H]1C[C@@H]2CC[C@@]1(C)C2(C)C, O=c1c(O)c(-c2ccc(O)cc2)oc2cc(O)cc(O)c12, CCCCC(CC)(CO)CO, N[C@@H](Cc1cc(I)c(Oc2cc(I)c(O)c(I)c2)c(I)c1)C(=O)O, CC1=C(Br)C(=O)C(Br)=C/C1=C(/c1ccccc1S(=O)(=O)O)c1cc(Br)c(O)c(Br)c1C, CCCOC(=O)c1c(Cl)c(Cl)c(Cl)c(Cl)c1C(=O)OCCC, C=C(C)C1CC=C(C)C(=O)C1 (stereo not given), CCCC(C)=O, CCC(Cl)C(Cl)C(Cl)CC(Cl)C(Cl)C(C)Cl (stereo not given), CCCC(=O)OC(C)(C)Cc1ccccc1, CSCCC=O, CCOC(=O)[C@@H](C)Oc1ccc(Oc2nc3ccc(Cl)cc3o2)cc1, CCOC(=O)CC(C)O (stereo not given), CCN(CCC#N)c1ccc(N=Nc2ccc([N+](=O)[O-])cc2)cc1, CCOC(=O)C(C#N)=C(c1ccccc1)c1ccccc1, CC(C)=CCCC(C)CCOC=O (stereo not given), OCC#CCO, CC(C)c1ccccc1O, Nc1ccc(Cl)c([N+](=O)[O-])c1, CCCC1O[C@@H]2C[C@H]3[C@@H]4CCC5=CC(=O)C=C[C@]5(C)[C@H]4[C@@H](O)C[C@]3(C)[C@]2(C(=O)CO)O1 (stereo not given in full), CC(=O)CC(=O)Nc1ccccc1, Nc1ccn([C@H]2CS[C@@H](CO)O2)c(=O)n1, CC(C)Nc1nc(N)nc(Cl)n1
